Reference: PubChem BioAssay (EPA / NIEHS)
The source made the active and inactive calls. The calls were made as follows: active = hit-call score of the fitted dose curve at least 0.9, where 1 is the maximum; inactive = score below 0.9.

Tests used:
Details in all cases: mRNA level, 48 h; actives raise or lower the signal
[1] = read-out: CFLAR gene, CFLAR (gene 8837); experiment: LTEA_HepaRG_CFLAR: Life Technologies and Expression Analysis (LTEA) Assay for CFLAR gene using HepaRG (AID 2283455)
Method in brief: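 Differentiated HepaRG cells in serum-free induction medium were exposed 48 h in duplicate to eight half-log concentrations up to 100 uM in 0.5% DMSO; mRNA measured by TaqMan qRT-PCR, normalized to ACTB, GAPDH, POLR2A; bidirectional fitting versus DMSO.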

[2] = read-out: Forkhead box O1 (FOXO1), FOXO1 (gene 2308); experiment: LTEA_HepaRG_FOXO1: Life Technologies and Expression Analysis (LTEA) Assay for Forkhead box O1 (FOXO1) using HepaRG (AID 2283456)
Method in brief: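 Differentiated HepaRG cells, in serum-free induction medium with 0.5% DMSO, exposed 48 h in duplicate to 8-point half-log series from 100 uM. FOXO1 mRNA measured by TaqMan qRT-PCR, normalized to ACTB, GAPDH, POLR2A; bidirectional fit versus DMSO.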

[3] = read-out: growth arrest and DNA damage 45 (GADD45A), GADD45A (gene 1647); experiment: LTEA_HepaRG_GADD45A: Life Technologies and Expression Analysis (LTEA) Assay for growth arrest and DNA damage 45 (GADD45A) using HepaRG (AID 2283458)
Method in brief: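 Differentiated HepaRG cells were exposed in duplicate for 48 h in serum-free induction medium to 8-point half-log concentrations up to 100 uM in 0.5% DMSO. GADD45A mRNA was measured by TaqMan qRT-PCR, normalized to ACTB, GAPDH and POLR2A, with bidirectional fitting versus DMSO.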

[4] = read-out: Forkhead box O3 (FOXO3), FOXO3 (gene 2309); experiment: LTEA_HepaRG_FOXO3: Life Technologies and Expression Analysis (LTEA) Assay for Forkhead box O3 (FOXO3) using HepaRG (AID 2283459)
Method in brief: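 Differentiated human HepaRG cells, 48 h post-plating, exposed in duplicate for 48 h in serum-free induction medium; 8-point half-log series from 100 uM in 0.5% DMSO. FOXO3 mRNA by TaqMan qRT-PCR, normalized to ACTB/GAPDH/POLR2A; bidirectional fit versus DMSO.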

[5] = read-out: ABC Transporter (ABCB1), ABCB1 (gene 5243); experiment: LTEA_HepaRG_ABCB1: Life Technologies and Expression Analysis (LTEA) Assay for ABC Transporter (ABCB1) using HepaRG (AID 2283460)
Method in brief: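 HepaRG cells exposed in duplicate for 48 h in serum-free induction medium to eight half-log concentrations up to 100 uM in 0.5% DMSO. ABCB1 mRNA quantified by qRT-PCR, normalised to ACTB, GAPDH and POLR2A; fitted bidirectionally versus DMSO.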

[6] = read-out: ABC Transporter (ABCC3), ABCC3 (gene 8714); experiment: LTEA_HepaRG_ABCC3: Life Technologies and Expression Analysis (LTEA) Assay for ABC Transporter (ABCC3) using HepaRG (AID 2283462)
Method in brief: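 Transcriptional change of ABCC3 in HepaRG after 48 h treatment, determined by qRT-PCR normalized to endogenous controls. Concentrations spanned eight half-log steps to 100 uM in 0.5% DMSO.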

[7] = read-out: ABC Transporter (ABCB11), ABCB11 (gene 8647); experiment: LTEA_HepaRG_ABCB11: Life Technologies and Expression Analysis (LTEA) Assay for ABC Transporter (ABCB11) using HepaRG (AID 2283463)
Method in brief: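 Differentiated human HepaRG cells in serum-free induction medium, dosed in duplicate for 48 h. Eight-point half-log series from 100 uM in 0.5% DMSO; ABCB11 mRNA by qRT-PCR, normalized to ACTB, GAPDH, POLR2A, fitted bidirectionally versus DMSO.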

[8] = read-out: ABC Transporter (ABCC2), ABCC2 (gene 1244); experiment: LTEA_HepaRG_ABCC2: Life Technologies and Expression Analysis (LTEA) Assay for ABC Transporter (ABCC2) using HepaRG (AID 2283464)
Method in brief: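 After plating and 48 h culture, HepaRG medium is replaced with serum-free induction medium and chemicals are added (8 concentrations, max 100 uM, 0.5% DMSO) for 48 h. Total RNA then undergoes qRT-PCR for ABCC2 with housekeeping normalization.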

[9] = read-out: ATP-citrate lyase (ACLY), ACLY (gene 47); experiment: LTEA_HepaRG_ACLY: Life Technologies and Expression Analysis (LTEA) Assay for ATP-citrate lyase (ACLY) using HepaRG (AID 2283466)
Method in brief: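 Differentiated HepaRG cells exposed 48 h in serum-free induction medium to eight half-log concentrations up to 100 uM in 0.5% DMSO, duplicates. Transcript measured by Fluidigm TaqMan qRT-PCR, normalized to ACTB, GAPDH, POLR2A; bidirectional fit versus DMSO.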

[10] = read-out: Peroxisomal acyl-coenzyme A oxidase 1 (ACOX1) gene, ACOX1 (gene 51); experiment: LTEA_HepaRG_ACOX1: Life Technologies and Expression Analysis (LTEA) Assay for Peroxisomal acyl-coenzyme A oxidase 1 (ACOX1) gene using HepaRG (AID 2283467)
Method in brief: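 HepaRG cells, plated 48 h then switched to serum-free induction medium, were exposed in duplicate for 48 h to 8-point half-log concentrations up to 100 uM in 0.5% DMSO. ACOX1 mRNA was measured by qRT-PCR, normalized to ACTB/GAPDH/POLR2A, and fitted bidirectionally versus DMSO.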

[11] = read-out: Alkaline Phosphatase, Placental (ALPP) gene, ALPP (gene 250); experiment: LTEA_HepaRG_ALPP: Life Technologies and Expression Analysis (LTEA) Assay for Alkaline Phosphatase, Placental (ALPP) gene using HepaRG (AID 2283468)
Method in brief: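 Using human liver HepaRG cells, chemicals are tested in duplicate over 48 h at half-log concentrations topping at 100 uM; phenobarbital 1 mM serves as induction control. ALPP mRNA change by qRT-PCR, bidirectional fit against vehicle.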

[12] = read-out: adenosine kinase (ADK) gene, ADK (gene 132); experiment: LTEA_HepaRG_ADK: Life Technologies and Expression Analysis (LTEA) Assay for adenosine kinase (ADK) gene using HepaRG (AID 2283471)
Method in brief: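 Read-out is ADK transcript level measured by qRT-PCR and normalised to three housekeeping genes. Cells are human HepaRG, dosed for 48 h at up to 100 uM in 0.5% DMSO. Gain or loss of signal is fitted against DMSO controls.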

[13] = read-out: Alpha-fetoprotein (AFP) gene, AFP (gene 174); experiment: LTEA_HepaRG_AFP: Life Technologies and Expression Analysis (LTEA) Assay for Alpha-fetoprotein (AFP) gene using HepaRG (AID 2283472)
Method in brief: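 Human HepaRG cells plated 48 h, then switched to serum-free induction medium and exposed in duplicate for 48 h to 8-point half-log series from 100 uM in 0.5% DMSO. AFP mRNA by qRT-PCR, normalized to ACTB, GAPDH, POLR2A; bidirectional fit versus DMSO.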

[14] = read-out: BCL2L11 (gene 10018); experiment: LTEA_HepaRG_BCL2L11: Life Technologies and Expression Analysis (LTEA) Assay for Bcl-2 (BCL2L11) gene using HepaRG (AID 2283473)
Method in brief: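 Human hepatic HepaRG cultures are treated 48 h with test chemicals (maximum 100 uM, 0.5% DMSO vehicle). Expression of BCL2L11 is measured by qRT-PCR against ACTB, GAPDH and POLR2A, with activity in either direction scored relative to vehicle.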

[15] = read-out: Apolipoprotein A-V (APOA5) gene, APOA5 (gene 116519); experiment: LTEA_HepaRG_APOA5: Life Technologies and Expression Analysis (LTEA) Assay for Apolipoprotein A-V (APOA5) gene using HepaRG (AID 2283474)
Method in brief: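 Concentration-response of APOA5 expression in HepaRG: eight half-log doses to 100 uM, 48 h, qRT-PCR normalized to ACTB/GAPDH/POLR2A, bidirectional fitting with 0.5% DMSO as baseline.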

[16] = read-out: growth arrest and DNA damage 45 (GADD45B), GADD45B (gene 4616); experiment: LTEA_HepaRG_GADD45B: Life Technologies and Expression Analysis (LTEA) Assay for growth arrest and DNA damage 45 (GADD45B) using HepaRG (AID 2283461)
Method in brief: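 Human HepaRG monolayers receive chemicals for 48 h at eight half-log concentrations, highest 100 uM, in 0.5% DMSO. Expression is measured by TaqMan qRT-PCR and normalized to ACTB, GAPDH and POLR2A.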

[17] = read-out: Broad substrate specificity ATP-binding cassette transporter ABCG2 (Homo sapiens) (UniProt Q9UNQ0); experiment: LTEA_HepaRG_ABCG2: Life Technologies and Expression Analysis (LTEA) Assay for ABC Transporter (ABCG2) using HepaRG (AID 2283465)
Method in brief: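 Differentiated HepaRG cells were exposed for 48 h in serum-free induction medium to 8 half-log concentrations, top 100 uM, in 0.5% DMSO. ABCG2 mRNA was measured by qRT-PCR, normalized to ACTB, GAPDH and POLR2A, with bidirectional fitting versus DMSO.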

[18] = read-out: Bcl-2 (BAX) gene, BAX (gene 581); experiment: LTEA_HepaRG_BAX: Life Technologies and Expression Analysis (LTEA) Assay for Bcl-2 (BAX) gene using HepaRG (AID 2283470)
Method in brief: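 Differentiated human HepaRG cells, plated 48 h then switched to serum-free induction medium, were exposed 48 h to 8 half-log concentrations up to 100 uM in 0.5% DMSO; BAX mRNA measured by qRT-PCR, normalized to ACTB, GAPDH, POLR2A.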

[19] = read-out: Bcl-2 (BAD) gene, BAD (gene 572); experiment: LTEA_HepaRG_BAD: Life Technologies and Expression Analysis (LTEA) Assay for Bcl-2 (BAD) gene using HepaRG (AID 2283469)
Method in brief: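 Differentiated HepaRG cells were exposed in duplicate in 0.5% DMSO for 48 h to eight-point half-log concentrations up to 100 uM. BAD mRNA was measured by Fluidigm TaqMan qRT-PCR, normalized to ACTB, GAPDH and POLR2A, and fitted bidirectionally against DMSO.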

Measured: AC50

Broad substrate specificity ATP-binding cassette transporter ABCG2 (Homo sapiens), sequence (Q9UNQ0 whole entry, looked up): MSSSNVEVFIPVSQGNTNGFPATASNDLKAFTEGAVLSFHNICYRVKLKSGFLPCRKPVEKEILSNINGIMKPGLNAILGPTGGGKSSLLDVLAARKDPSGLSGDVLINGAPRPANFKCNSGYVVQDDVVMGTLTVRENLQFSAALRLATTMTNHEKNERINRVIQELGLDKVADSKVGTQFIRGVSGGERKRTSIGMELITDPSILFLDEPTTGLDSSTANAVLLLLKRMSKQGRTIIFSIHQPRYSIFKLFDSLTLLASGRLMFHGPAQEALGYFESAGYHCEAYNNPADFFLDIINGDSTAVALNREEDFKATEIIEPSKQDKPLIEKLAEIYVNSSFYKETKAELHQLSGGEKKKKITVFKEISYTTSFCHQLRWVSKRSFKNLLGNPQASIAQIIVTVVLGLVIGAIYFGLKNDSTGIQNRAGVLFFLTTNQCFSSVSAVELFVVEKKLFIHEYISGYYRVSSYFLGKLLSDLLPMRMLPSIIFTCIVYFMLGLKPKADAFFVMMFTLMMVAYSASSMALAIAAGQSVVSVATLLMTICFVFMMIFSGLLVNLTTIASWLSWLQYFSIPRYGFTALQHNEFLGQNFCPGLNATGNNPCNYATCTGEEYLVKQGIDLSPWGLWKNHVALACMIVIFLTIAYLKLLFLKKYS

O=S(=O)(O)C(F)(F)C(F)(F)C(F)(F)C(F)(F)F
not listed: [16] | [17] | [18] | [19]
inactive: all other assays above

O=C(N[C@H]1CN2CCC1CC2)c1cc2ccoc2cn1
not listed: [5] | [9] | [12] | [19]
inactive: all other assays above

C[C@]12CCC(=O)C=C1CC[C@@H]1[C@@H]2CC[C@@]2(C)[C@H]1CC[C@]2(C)O
active: [3] 45.8 µM | [17] 9.08 µM | [11] 24.5 µM | [13] 63.6 µM | [15] 45.8 µM
inactive: [1] | [2] | [4] | [6] | [8] | [10] | [14]

C=CC(=O)NCNC(=O)C=C
active: [16] 50 µM | [8] 16 µM
not listed: [5] | [7] | [9] | [12] | [18] | [19]
inactive: all other assays above

Cc1ccccc1O
not listed: [5] | [7] | [9] | [12] | [16] | [17] | [19]
inactive: all other assays above

ClC1=C(Cl)[C@]2(Cl)[C@@H]3[C@@H](Cl)[C@H]4O[C@H]4[C@@H]3C1(Cl)C2(Cl)Cl
active: [17] 15.8 µM | [13] 21.9 µM
not listed: [5] | [7] | [9] | [12] | [16]
inactive: all other assays above

CC(C)(O)C(=O)Nc1ccc([N+](=O)[O-])c(C(F)(F)F)c1
active: [2] 0.0468 µM | [11] 0.0354 µM | [14] 0.0415 µM | [15] 0.0349 µM
not listed: [5] | [6] | [9] | [16] | [18] | [19]
inactive: all other assays above

CCOC(=O)C(O)(c1ccc(Cl)cc1)c1ccc(Cl)cc1
not listed: [5] | [7] | [9] | [16] | [17] | [18] | [19]
inactive: all other assays above

CCC(C)(CC)c1cc(NC(=O)c2c(OC)cccc2OC)on1
active: [8] 6.13 µM | [13] 28.9 µM
not listed: [5] | [7] | [9] | [16] | [17] | [18]
inactive: all other assays above

CCCCCCCCCc1ccc(O)cc1
not listed: [5] | [7] | [19]
inactive: all other assays above

CCCCCCCCCC[N+](C)(C)CCCCCCCCCC
inactive: [2] | [3] | [9] | [19] | [13] | [14] | [15]
active: [1] 76.5 µM | [4] 76.7 µM | [16] 78.8 µM | [6] 79.8 µM | [8] 94.2 µM | [10] 76.4 µM | [11] 90.5 µM | [18] 60.3 µM

O=C(NC(=O)c1cc(F)c(F)cc1Cl)Nc1cc(F)ccc1N1CCC(C(=O)O)CC1
active: [7] 2.05 µM
not listed: [5] | [12] | [16] | [18]
inactive: all other assays above

Clc1ccc(C(Cl)(Cl)Cl)cc1
not listed: [5] | [7] | [12] | [16] | [18]
inactive: all other assays above

O=NN(c1ccccc1)c1ccccc1
inactive: [1] | [2] | [4] | [6] | [8] | [10] | [13]
active: [3] 78.8 µM | [11] 82.7 µM | [14] 50 µM | [15] 76.1 µM

CC(C)(c1ccccc1)c1ccc(O)cc1
active: [13] 77.8 µM | [15] 78.3 µM
not listed: [1] | [7] | [9] | [19]
inactive: all other assays above

COc1ccc(O)c(C(C)(C)C)c1
not listed: [5] | [7] | [9] | [12] | [16] | [17] | [18]
inactive: all other assays above

CCSC(=O)N(CC)C1CCCCC1
not listed: [5] | [9] | [12] | [16] | [19]
inactive: all other assays above
